# Experimental data from ChEMBL document CHEMBL1157539, “Thousands of chemical starting points for antimalarial lead identification” (Nature, 2010).
# Test system: Plasmodium falciparum
# Assay: GSK_TCMDC: Inhibition of Plasmodium falciparum 3D7 in whole red blood cells, using parasite LDH activity as an index of growth. Test compounds present at 2uM
# Format: functional
row,SMILES,Inhibition [%]
1,O=C(N[C@@H](Cc1ccccc1)C(=O)NC1CCCCCC1)c1ccc(O)c(-c2ccc(Cl)c(Cl)c2)c1,92
2,Cc1ccc(Oc2c(-c3ccccc3CN3CCCC3CN(C)C)cnn(C)c2=O)cn1.O=C(O)C(F)(F)F (stereo not given),88
3,Cc1nc(-c2ccc(-c3ccc(C(=O)Nc4ccc(I)c(OCC5CCCN5C)c4)cc3)c(C)c2)no1.Cl (stereo not given),97
4,O=C(Cc1c[nH]cn1)Nc1cccc(-c2ccc(-c3nc4cc(F)ccc4[nH]3)s2)c1,100
5,CCCCCN1CCC(NS(=O)(=O)c2cccc(C(=O)Nc3ccc(Cl)cc3)c2)CC1.O=C(O)C(F)(F)F,88
6,Cc1ccc2cc(NC(=O)c3cccc(C(=O)Nc4ccc5nc(C)ccc5c4)n3)ccc2n1,92
7,CCn1c(-c2nonc2N)nc2c(-c3cccc(NC(=O)Nc4ccc(Cl)cc4)c3)ncc(OCCCN)c21.O=C(O)C(F)(F)F,96
8,CCCCOc1ccccc1C(=O)NCc1csc(-c2ccccc2)n1,93
9,CN(C)CCOc1ccc(N2CCN(CCCCNC(=O)c3ccc(NC(=O)c4ccc(Cl)cc4)cc3)CC2)cc1,99
10,COc1c(Br)cc(Br)cc1C(C)=O,95
11,Cc1[nH]cc(Br)c(=O)c1-c1ccc(Oc2ccc(OC(F)(F)F)cc2)cc1,96
12,CCNC(=O)c1ccc(-n2nc(C)cc2-c2ccccc2)cc1,89
13,O=C(NC1CCCC1)c1ccc(N2CCC(NCc3cccc(C(F)(F)F)c3)CC2)cc1,87
14,Cc1cc2c(cc1C(F)(F)F)N(C(=O)Nc1cc(OCCN(C)C)cc(C(F)(F)F)c1)CC2.Cl,100
15,Cc1cc(CNCC2CCC(CNCCCc3ccccc3)CC2)ccc1O (stereo not given),100
16,CN1CCC(N2CCN(Cc3cccc(-c4ccc(-c5nc6ccccc6[nH]5)cc4)c3)CC2)CC1.O=C(O)C(F)(F)F,100
17,Cc1ccc(C(=O)Nc2ccc(OC3CCN(CCC(C)C)C3)c(Cl)c2)cc1.O=C(O)C(F)(F)F (stereo not given),83
18,O=C(Nc1ccccc1)Nc1ccc(-n2ccc(C(F)(F)F)n2)cc1,95
19,COc1ccc(CCN(C)CCCN2CCC(NC(=O)c3cccc4c(=O)c5ccccc5[nH]c34)CC2)cc1OC.O=C(O)C(=O)O,99
20,Cn1nccc1C(=O)NCCNCc1cccc(-c2csc(-c3nc4ccccc4[nH]3)c2)c1.O=C(O)C(F)(F)F,100

row,SMILES,Inhibition [%]
1,CCCC(CC)n1ccc2c3c(N)nc(N)nc3ccc21.CS(=O)(=O)O (stereo not given),94
2,CC1(CCc2ccccc2)N=C(N)N(Cc2ccccc2)C(=O)C1c1ccc(Cl)c(Cl)c1.O=C(O)C(F)(F)F (stereo not given),97
3,CCc1cccc(-n2c(=O)c3cccnc3n2CC(=O)NCc2ccccc2Cl)c1,98
4,CCCCc1cc(NCC)nc(Nc2cccc(OC)c2)n1,97
5,Br.CC1(C)NC(N)=NC(=N)N1OCCCCOc1ccc(Cl)cc1C1CCCCC1,93
6,COc1ccccc1N1CCN(C(C(=O)NCc2ccc3c(c2)OCO3)c2ccc3c(c2)OCCCO3)CC1 (stereo not given),88
7,O=C(O)C(F)(F)F.Oc1ccc(CCCNc2nc(NCc3cccc4ccccc34)nc(NC3CCNCC3)n2)cc1,91
8,CN(C)Cc1cccc(-c2cnc(N)c(-c3nc4cc(S(C)(=O)=O)ccc4[nH]3)c2)c1.O=C(O)C(F)(F)F,100
9,Cc1cc2nc(-c3ccc(OCC(=O)NCc4ccc(C(C)(C)C)cc4)cc3)[nH]c2cc1C,94
10,CC1CN(Cc2ccc(-c3ccc(-c4nc5cc(F)ccc5[nH]4)cc3)cc2)CC(C)O1.O=C(O)C(F)(F)F (stereo not given),96
11,Cc1cccc2nc(-c3ccc(-c4ccc(NC(=O)Nc5ccc(Cl)c(Cl)c5)cc4)s3)[nH]c12,100
12,CN1CCC(C(=O)N(Cc2ccc(-c3ccc(CNCCc4ccc(S(C)(=O)=O)cc4)cn3)cc2)Cc2ccc3c(c2)OCO3)CC1.O=C(O)C(F)(F)F,91
13,CN(C)CCNc1cc(-c2ccc3ccccc3c2)nc2ccccc12,100
14,Cc1cc(=O)c(-c2ccc(Oc3ccc(Cl)cc3Cl)cc2)c(C)[nH]1,93
15,CN1CCN(c2ccnc3ccc(NC(=O)Cc4ccc5ccccc5c4)cc23)CC1,100
16,Oc1ccccc1CN(CCCN(Cc1ccccn1)Cc1ccccc1O)Cc1ccccn1,92
17,Cc1ccc(O)cc1Nc1ccnc2cc(-c3cccc(CNCCS(C)(=O)=O)c3)ccc12,99
18,CCOc1cc(C(=O)N[C@@H](Cc2ccccc2)[C@H](O)CNCc2cccc(OC)c2)cc(N2CCCCS2(=O)=O)c1.Cl,97
19,Cc1cccc2nc(-c3ccc(-c4cccc(NC(=O)c5cncn5C)c4)cc3)[nH]c12,100
20,c1cncc(Oc2ccc(Nc3ccnc4cc(-c5cccc(CN6CCCCC6)c5)ccc34)cc2)c1,100
